Where “and” joins values, the source holds several entries; their conditions need not be identical. Identical values can stand only once. Records with an inconclusive call do not appear. Values without a mark were called inactive. Calls of active or inactive are those of the source. Calls follow the shape of the dose curve; as a rule, active = well fitted curve in the direction sought with a large enough effect; inconclusive = small, poorly fitted or top-dose-only effect, or another doubt; inactive = no such curve, though single readings can be large; an effect the other way counts as inactive or inconclusive. *1 amine or outer side, *2 acyl side, *3 side chain or, on linkers, in order; H or OH if unused. Where a SMILES comes first, the peptide text is derived from it. Bridges are numbered along the chain shown (N, C = ends). [ ]: non-standard residue; d: D form. The star is where a group is joined. ξ: configuration not given here. ΔAla(3-NHCONH2) = NC(=O)NC=C(N)C(=O)O; X2 = NC1=NCCC(C(N[*:1])C(=O)[*:2])N1; ξβ3hOrn = NCCCC(N)CC(=O)*; Dap = NC[CH](N)C(=O)O

Experiment [1] concerns the target Cytochrome P450 3A7 (Homo sapiens) (UniProt P24462). Briefly: Cytochrome P450 family 3 subfamily A member 7 (CYP3A7) small molecule antagonists: luciferase biochemical qHTS assay (AID 1963596). Also: % is scaled to controls: 0 for no effect and ±100 for the full control effect; nearly all actives have a fitted effect of over 40% in size. The gist of the method: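 Luminescence read-out (relative luminescence units) after 20 min with detection reagent, which stops the reaction. Enzyme, proluciferin substrate and compound preincubated 10 min, RT; NADPH regeneration system then started 1 h reaction. Ketoconazole as positive control.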

The nature of experiment [2]: Viability qHTS for spleen associated tyrosine kinase inhibitor (SYKi) naive MV4-11 cells (AID 1963823). Also: nearly all actives have a fitted effect of over 40% in size. Also: potency is read from the fitted curve at half-maximal effect. The method, boiled down: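 In this viability screen, compounds acted on SYK inhibitor naive MV4-11 cells for three days (72 hr, 37 C). Remaining viable cells were measured by CellTiter-Glo luminescence following a 10 min room-temperature development.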
(In general: Quantitative high-throughput screening tests each substance at several concentrations.)

Experiment [3] in a line: Viability qHTS for spleen associated tyrosine kinase inhibitor (SYKi) drug resistant MV4-11 cells (AID 1963824). Also: nearly all actives have a fitted effect of over 35% in size. Also: potency is read from the fitted curve at half-maximal effect. The gist of the method:
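SYK inhibitor-resistant MV4-11 AML cells, 500 per well, added to predispensed compounds and incubated 72 hr at 37 C, 5% CO2. Viability measured by CellTiter-Glo luminescence after 10 min at room temperature.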

Experiment [4] in a line: Cellular viability qHTS for adrenocortical cancer (ACC) cell line SW-13 (AID 1963989).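 Also: cells grown in serum-free medium with ITS supplement; % is scaled to controls: 0 for no effect and ±100 for the full control effect; nearly all actives have a fitted effect of over 65% in size.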 The following applies: SW-13 ACC cells viability, CellTiter-Glo, 48 h; activity (max response): stronger effect = lower value. The gist of the method: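 Here, serum-free SW-13 cultures were dosed up to 46 uM. Following 48 h, ATP-dependent luminescence (CellTiter-Glo) reported viable cells, and logistic modeling produced IC50 values.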

A short description of experiment [5]: Cellular viability qHTS for adrenocortical cancer (ACC) cell line NCI-H295R (AID 1963990).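 Also: 0% = DMSO only wells and -100% = full killing with cytotoxic reference compound; nearly all actives have a fitted effect of over 60% in size.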 The gist of the method: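 Viability of NCI-H295R after 48 h of treatment (final up to 46 uM) measured through cellular ATP luminescence.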

Cytochrome P450 3A7 (Homo sapiens), sequence (P24462 whole entry, looked up): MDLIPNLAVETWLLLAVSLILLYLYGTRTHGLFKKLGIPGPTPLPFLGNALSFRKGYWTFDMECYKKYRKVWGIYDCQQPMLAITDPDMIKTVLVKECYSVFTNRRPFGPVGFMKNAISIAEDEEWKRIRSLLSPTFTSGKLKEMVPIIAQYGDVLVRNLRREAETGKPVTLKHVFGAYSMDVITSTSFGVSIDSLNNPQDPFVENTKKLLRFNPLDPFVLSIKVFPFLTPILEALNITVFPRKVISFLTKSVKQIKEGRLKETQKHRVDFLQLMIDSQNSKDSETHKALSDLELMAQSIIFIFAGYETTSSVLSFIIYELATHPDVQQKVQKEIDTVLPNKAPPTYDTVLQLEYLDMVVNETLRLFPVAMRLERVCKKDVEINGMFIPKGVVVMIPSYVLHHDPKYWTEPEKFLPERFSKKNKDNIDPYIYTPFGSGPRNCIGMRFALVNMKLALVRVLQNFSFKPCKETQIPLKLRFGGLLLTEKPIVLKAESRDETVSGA

Turning to `C=CCn1c(=O)n([C@@H]2O[C@H](CO)[C@@H](O)[C@H]2O)c2nc(N)[nH]c(=O)c21`, the Potency entry in experiment [1], in experiment [2], in experiment [3] and in experiment [5] was “inactive” in each case. Further, the activity (max response) in experiment [4] was 10.8%.
Consider `Nc1nc(=O)n([C@@H]2O[C@H](CO)[C@@H](O)[C@@H]2F)cc1I`, for which the Potency entry in experiment [1], in experiment [2], in experiment [3] and in experiment [5] was “inactive” each time. Besides, the activity (max response) in experiment [4] is 8.37%.
For the molecule `N#CCC(=O)NN`, the Potency entry in experiment [1], in experiment [2], in experiment [3] and in experiment [5] was “inactive” throughout. Besides, the activity (max response) in experiment [4] is 8.55%.
For the molecule `CCn1cc(C(=O)O)c(=O)c2cnc(N3CCCC3)nc21`, the activity change, negative = inhibition in experiment [1] was 25.3% [at 11.5 µM]. The viability (% of control) in experiment [2] was 74.1% [at 9.25 µM]. Also, the viability, % of control in experiment [3] is 103% [at 9.25 µM]. The activity (max response) in experiment [4] is -7.72%. Also, the activity change, negative = viability loss in experiment [5] was -14.1% [at 9.17 µM].
As to `O=C(CN1CCNCC1)NC1CCCCC1`, the Potency result in experiment [1], in experiment [2], in experiment [3] and in experiment [5] was “inactive” each time. The activity (max response) in experiment [4] was -8.69%.
As for `Cc1ccc(S(=O)(=O)NC(=O)NC2CCCCC2)cc1`, the Potency result in experiment [1], in experiment [2], in experiment [3] and in experiment [5] was “inactive” in each case. Also, the activity (max response) in experiment [4] was 8.41%.
Turning to `Nc1ccc(/C=C/c2ccc(N)cc2S(=O)(=O)O)c(S(=O)(=O)O)c1`, the activity change, negative = inhibition in experiment [1] is 6.59% [at 0.91 µM]. In addition, the viability (% of control) in experiment [2] is 106% [at 0.588 µM]. The viability, % of control in experiment [3] is 94.1% [at 0.588 µM]. For the same molecule, in experiment [4], the activity (max response) is 11.4%. Besides, in experiment [5], the activity change, negative = viability loss was -9.73% [at 0.587 µM].
Take `CCN1CCCC1CN` (stereo not given): the Potency result in experiment [1], in experiment [2], in experiment [3] and in experiment [5] was “inactive” each time. Also, in experiment [4], the activity (max response) is -2.8%.
Take `O=C(O)CN(CCOCCOCCN(CC(=O)O)CC(=O)O)CC(=O)O`: the activity change, negative = inhibition in experiment [1] was 3.38% [at 0.91 µM]. Besides, in experiment [2], the viability (% of control) was 65.2% [at 0.588 µM]. Moreover, the viability, % of control in experiment [3] was 96.9% [at 0.588 µM]. The activity (max response) in experiment [4] was -1%. Moreover, the activity change, negative = viability loss in experiment [5] is -8.55% [at 0.587 µM].
As for `Oc1ccc(Cl)c2cccnc12`, the Potency result in experiment [1], in experiment [2], in experiment [3] and in experiment [5] was “inactive” in each case. Moreover, in experiment [4], the activity (max response) is 4.85%.
Take `OC[C@H]1O[C@H](O[C@]2(CCl)O[C@H](CCl)[C@@H](O)[C@@H]2O)[C@H](O)[C@@H](O)[C@H]1Cl`: the Potency entry in experiment [1], in experiment [2], in experiment [3] and in experiment [5] was “inactive” each time. Further, the activity (max response) in experiment [4] was -4.41%.
Turning to `OC1(c2ccc(Cl)cc2)CCNCC1`, the Potency result in experiment [1], in experiment [2], in experiment [3] and in experiment [5] was “inactive” throughout. Moreover, the activity (max response) in experiment [4] was 11.1%.
As for `COc1ccc(OC)c(C(O)CNC(=O)CN)c1` (stereo not given), the Potency result in experiment [1], in experiment [2], in experiment [3] and in experiment [5] was “inactive” in each case. Moreover, the activity (max response) in experiment [4] is 12.3%.
Regarding `CC(=O)O[C@@H]1CC2C3CCc4cc(OC(=O)c5ccccc5)ccc4C3CCC2(C)[C@H]1OC(C)=O` (stereo not given in full), the Potency result in experiment [1], in experiment [2], in experiment [3] and in experiment [5] was “inactive” throughout. In experiment [4], the activity (max response) is 3.65%.
For `CN(C)CC/C=C1/c2ccccc2COc2ccc(CC(=O)O)cc21`, the Potency entry in experiment [1], in experiment [2], in experiment [3] and in experiment [5] was “inactive” in each case. Further, the activity (max response) in experiment [4] is 1.77% and 7.73%.
In the case of `COCC(=O)Nc1c(I)c(C(=O)NCC(O)CO)c(I)c(C(=O)N(C)CC(O)CO)c1I` (stereo not given), the Potency entry in experiment [1], in experiment [3] and in experiment [5] was “inactive” each time. The Potency in experiment [2] is 0.0009 µM (active). Besides, the activity (max response) in experiment [4] is -3.53%.
In the case of `NCCCC(N)CC(=O)NCC1NC(=O)C(CO)NC(=O)C(N)CNC(=O)C(C2CCN=C(N)N2)NC(=O)C(=CNC(N)=O)NC1=O` (stereo not drawn) (H-[Dap]S[Dap](ξβ3hOrn)[ΔAla(3-NHCONH2)][X2]; lactam 1-C; configuration not given here), in experiment [1], the activity change, negative = inhibition was 0.114% [at 0.91 µM]. In addition, the viability (% of control) in experiment [2] was 84.9% [at 0.588 µM]. Also, in experiment [3], the viability, % of control is 101% [at 0.588 µM]. In addition, the activity (max response) in experiment [4] is -2.59%. Besides, the activity change, negative = viability loss in experiment [5] is 3.92% [at 0.587 µM].
On to `O=C1NS(=O)(=O)c2ccccc21`, for which the Potency entry in experiment [1], in experiment [2], in experiment [3] and in experiment [5] was “inactive” throughout. For the same molecule, in experiment [4], the activity (max response) was 0.607%.
On to `CCCN(CCC)C(=O)C(CCC(=O)O)NC(=O)c1ccccc1` (stereo not given), for which the Potency entry in experiment [1], in experiment [2], in experiment [3] and in experiment [5] was “inactive” each time. Besides, the activity (max response) in experiment [4] was 0.293% and -17.2%.
Regarding `CN(C)C(=O)c1cc2cnc(Nc3ccc(N4CCNCC4)cn3)nc2n1C1CCCC1`, the Potency result in experiment [1] and in experiment [5] was “inactive” throughout. Moreover, the figures for the Potency in experiment [2] and in experiment [3] were 2.31 µM (active) and 5.17 µM (active), respectively. The activity (max response) in experiment [4] was -9.21%.
Consider `OC[C@@H](O)[C@@H](O[C@@H]1O[C@H](CO)[C@H](O)[C@H](O)[C@H]1O)[C@H](O)[C@@H](O)CO`, for which the Potency result in experiment [1], in experiment [2], in experiment [3] and in experiment [5] was “inactive” throughout. The activity (max response) in experiment [4] is 1.27%.
Take `NC1CCN(c2nc3c(cc2F)c(=O)c(C(=O)O)cn3-c2ccc(F)cc2F)C1` (stereo not given): the Potency result in experiment [1], in experiment [2], in experiment [3] and in experiment [5] was “inactive” throughout. Moreover, the activity (max response) in experiment [4] was -6.92%.
For the molecule `C[N+](C)(C)CC(O)CC(=O)[O-]` (stereo not given), the Potency entry in experiment [1], in experiment [2], in experiment [3] and in experiment [5] was “inactive” in each case. The activity (max response) in experiment [4] was -6.62%.
As to `O=C(O)CCNC(=O)c1ccccc1`, the Potency entry in experiment [1], in experiment [2], in experiment [3] and in experiment [5] was “inactive” throughout. The activity (max response) in experiment [4] is 1.23%.
As for `CN(C)C(=O)Oc1ccc[n+](C)c1`, the Potency entry in experiment [1], in experiment [2], in experiment [3] and in experiment [5] was “inactive” throughout. For the same molecule, the activity (max response) in experiment [4] was 13.3%.
With `O=C(Oc1ccccc1C(=O)O)c1ccccc1O`, the Potency result in experiment [1], in experiment [2], in experiment [3] and in experiment [5] was “inactive” in each case. For the same molecule, the activity (max response) in experiment [4] is -2.11%.
On to `CCOC(=O)c1ccccc1O`, for which the Potency result in experiment [1], in experiment [2], in experiment [3] and in experiment [5] was “inactive” throughout. In addition, the activity (max response) in experiment [4] is -1.17%.
